The target of experiment [1] is Atrial natriuretic peptide receptor 1 (Homo sapiens) (UniProt P16066). The experiment can be described thus: Natriuretic polypeptide receptor (hNpr1) antagonism - Pilot CMLD screen (AID 1347052; calls by dose curve;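 further: HEK293 cells with hNpr1 stimulated by hNppA peptide at 0.1 nM; cGMP level read as GloSensor luciferase luminescence after agonist stimulation; series mostly up to about 9.2 µM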).
Experiment [2] concerns the target Tyrosyl-DNA phosphodiesterase 1 (Homo sapiens) (UniProt Q9NUW8). The experiment can be described thus: Confirmation Assay for Inhibitors of Tyrosyl-DNA Phosphodiesterase (TDP1) (AID 489007). Further: potency means the concentration at half of the fitted maximal effect; nearly all actives have a fitted effect of over 40% in size. Particulars: recombinant human TDP1 enzymatic activity, dose-response. The gist of the method: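 Confirmation of primary-screen follow-ups in a qHTS format. Substrate cleavage by Tdp1 (1 nM) of a 3'-phosphotyrosine-FITC, 5'-biotin oligo (15 nM) was monitored as decreased AlphaScreen signal after a 5 min room-temperature reaction.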

Experiment [3] addresses Vitamin D3 receptor (Homo sapiens) (UniProt P11473). Nature of the experiment: qHTS for Inhibitors of the vitamin D receptor (VDR): Hit Validation in Primary Screen (AID 602199). Further: potency means the concentration at half of the fitted maximal effect. As to conditions: VDR-coactivator inhibition assay, qHTS confirmation. The gist of the method: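 Fluorescence polarization (Ex 620/Em 688 nm) of Alexa 647-SRC2-3 peptide with 800 nM VDR and 5 uM LG19078. Compounds at several concentrations, 2 h at room temperature.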

The target of experiment [4] is Rap guanine nucleotide exchange factor 3 (Homo sapiens) (UniProt O95398). Nature of the experiment: Confirmatory qHTS for antagonist of cAMP-regulated guanine nucleotide exchange factor 3 (EPAC1) (AID 1645880). Further: nearly all actives have a fitted effect of over 55% in size. The gist of the method: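 Nucleotide exchange uses 100 nM EPAC1, 250 nM RAP1B-BODIPY-GDP and 50 uM GDP, with compounds in a concentration-titration series. After 5 min at room temperature, fluorescence (480 nm ex/540 nm em) is read every 5 min for 30 min. Data are normalized to control ATA and DMSO.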
Background: Quantitative high-throughput screening tests each substance at several concentrations.

The target is the same in experiment [5]. The experiment can be described thus: Confirmatory qHTS for agonist of cAMP-regulated guanine nucleotide exchange factor 3 (EPAC1) (AID 1645881).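 Further: EPAC1 catalysed release of BODIPY-GDP from Rap1B seen as fluorescence loss; nearly all actives have a fitted effect of over 75% in size.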
Experiment [6] deals with Rap guanine nucleotide exchange factor 4 (Homo sapiens) (UniProt Q8WZA2). Nature of the experiment: Confirmatory qHTS for agonist of cAMP-regulated guanine nucleotide exchange factor 4 (EPAC2) (AID 1645884).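 Further: nucleotide exchange releases bodipy-GDP from Rap1 and this lowers its fluorescence; nearly all actives have a fitted effect of over 65% in size.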
For experiment [7] the target is unchanged. Nature of the experiment: Confirmatory qHTS for antagonist of cAMP-regulated guanine nucleotide exchange factor 4 (EPAC2) (AID 1645885). Further: nearly all actives have a fitted effect of over 25% in size.
Experiment [8] can be described thus: qHTS for Inhibitors of Plasmodium falciparum (DD2) proliferation (AID 504314).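 Further: parasite DNA measured by SYBR Green fluorescence after red cell lysis.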 A digest of the protocol: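 Quantitative HTS growth inhibition: SYBR Green I binding to parasite DNA after 72 h drug exposure of infected erythrocytes (0.3% parasitemia, 2.5% hematocrit). Signals normalized per plate to inhibitor and vehicle wells.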
Experiment [9] can be described thus: qHTS for Inhibitors of Plasmodium falciparum (GB4) proliferation (AID 504315). Further: nearly all actives have a fitted effect of over 50% in size. A digest of the protocol: (§1)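 Erythrocytes infected with P. falciparum line (0.3% parasitemia, 2.5% hematocrit final) incubated with compounds 72 h at 37 °C, 5% CO2; SYBR Green lysis buffer added, fluorescence read next day. Normalized to 0.29 uM artemisinin and DMSO.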
Experiment [10] is described as follows: qHTS for Inhibitors of Plasmodium falciparum (7G8) proliferation (AID 504316). Further: series mostly up to about 6.7 µM; nearly all actives have a fitted effect of over 65% in size. A digest of the protocol:
as §1

The nature of experiment [11]: qHTS for Inhibitors of Plasmodium falciparum (HB3) proliferation (AID 504318). Further: nearly all actives have a fitted effect of over 60% in size. A digest of the protocol:
as §1

SMILES strings stand for the structures. Records with an inconclusive call do not appear. A number with no mark means an inactive call. Some of the results follow. Where a call stands in place of a potency, no number is given. The source made the active and inactive calls. Unless noted, the call rests on the fitted dose curve; in most records, active means well fitted curve in the direction sought with a large enough effect; inconclusive means small, poorly fitted or top-dose-only effect, or another doubt; inactive means no such curve, though single readings can be large; an effect the other way counts as inactive or inconclusive.

Rap guanine nucleotide exchange factor 4 (Homo sapiens), sequence (Q8WZA2 whole entry, looked up): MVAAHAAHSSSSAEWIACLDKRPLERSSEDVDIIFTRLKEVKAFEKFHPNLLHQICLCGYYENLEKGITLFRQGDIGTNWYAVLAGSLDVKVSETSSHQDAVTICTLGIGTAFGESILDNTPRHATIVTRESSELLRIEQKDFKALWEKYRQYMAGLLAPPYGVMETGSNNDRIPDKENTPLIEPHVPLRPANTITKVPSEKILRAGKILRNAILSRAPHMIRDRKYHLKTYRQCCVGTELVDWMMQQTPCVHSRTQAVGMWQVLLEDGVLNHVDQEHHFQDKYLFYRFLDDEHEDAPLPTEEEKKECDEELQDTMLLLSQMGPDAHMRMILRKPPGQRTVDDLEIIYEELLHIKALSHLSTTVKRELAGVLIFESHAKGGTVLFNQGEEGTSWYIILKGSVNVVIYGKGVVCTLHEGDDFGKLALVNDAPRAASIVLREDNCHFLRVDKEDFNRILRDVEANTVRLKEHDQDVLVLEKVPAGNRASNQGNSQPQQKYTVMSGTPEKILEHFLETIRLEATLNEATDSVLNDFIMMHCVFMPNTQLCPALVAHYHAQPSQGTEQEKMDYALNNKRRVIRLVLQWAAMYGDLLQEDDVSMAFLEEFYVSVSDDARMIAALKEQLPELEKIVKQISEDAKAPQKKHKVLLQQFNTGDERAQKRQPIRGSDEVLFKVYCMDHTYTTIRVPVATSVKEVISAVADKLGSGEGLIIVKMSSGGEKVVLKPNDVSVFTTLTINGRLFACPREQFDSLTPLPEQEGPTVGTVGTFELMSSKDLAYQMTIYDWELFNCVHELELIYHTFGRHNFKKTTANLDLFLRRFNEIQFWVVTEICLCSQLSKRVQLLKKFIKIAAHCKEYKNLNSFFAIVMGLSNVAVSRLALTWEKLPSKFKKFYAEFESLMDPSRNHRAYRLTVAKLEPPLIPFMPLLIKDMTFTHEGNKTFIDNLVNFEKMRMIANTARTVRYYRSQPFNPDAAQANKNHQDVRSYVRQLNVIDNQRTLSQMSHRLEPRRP
Rap guanine nucleotide exchange factor 3 (Homo sapiens), sequence (O95398 whole entry, looked up): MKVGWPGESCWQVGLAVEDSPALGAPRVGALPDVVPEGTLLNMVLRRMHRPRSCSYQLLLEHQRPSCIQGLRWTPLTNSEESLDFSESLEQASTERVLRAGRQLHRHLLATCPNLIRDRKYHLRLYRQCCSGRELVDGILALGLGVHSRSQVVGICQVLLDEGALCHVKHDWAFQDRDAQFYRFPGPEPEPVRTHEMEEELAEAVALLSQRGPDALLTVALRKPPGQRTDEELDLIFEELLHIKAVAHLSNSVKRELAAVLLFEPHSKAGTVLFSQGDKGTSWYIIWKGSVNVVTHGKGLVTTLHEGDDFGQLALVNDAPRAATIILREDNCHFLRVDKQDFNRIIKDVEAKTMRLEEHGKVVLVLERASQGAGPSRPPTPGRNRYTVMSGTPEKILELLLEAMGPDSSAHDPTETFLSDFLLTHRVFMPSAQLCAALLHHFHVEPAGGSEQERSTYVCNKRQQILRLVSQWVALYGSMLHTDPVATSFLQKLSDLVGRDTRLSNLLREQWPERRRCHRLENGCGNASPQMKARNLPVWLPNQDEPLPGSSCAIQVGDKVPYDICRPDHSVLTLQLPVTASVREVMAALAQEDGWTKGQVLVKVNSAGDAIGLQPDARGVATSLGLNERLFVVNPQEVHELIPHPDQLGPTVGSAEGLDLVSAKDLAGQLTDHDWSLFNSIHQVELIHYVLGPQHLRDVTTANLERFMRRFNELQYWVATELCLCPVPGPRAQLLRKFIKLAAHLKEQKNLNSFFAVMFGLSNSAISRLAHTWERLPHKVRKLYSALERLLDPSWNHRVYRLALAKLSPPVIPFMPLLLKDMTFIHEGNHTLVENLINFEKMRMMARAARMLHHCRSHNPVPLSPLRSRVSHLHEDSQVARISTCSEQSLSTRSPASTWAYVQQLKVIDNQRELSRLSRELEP
Atrial natriuretic peptide receptor 1 (Homo sapiens), sequence (P16066 whole entry, looked up): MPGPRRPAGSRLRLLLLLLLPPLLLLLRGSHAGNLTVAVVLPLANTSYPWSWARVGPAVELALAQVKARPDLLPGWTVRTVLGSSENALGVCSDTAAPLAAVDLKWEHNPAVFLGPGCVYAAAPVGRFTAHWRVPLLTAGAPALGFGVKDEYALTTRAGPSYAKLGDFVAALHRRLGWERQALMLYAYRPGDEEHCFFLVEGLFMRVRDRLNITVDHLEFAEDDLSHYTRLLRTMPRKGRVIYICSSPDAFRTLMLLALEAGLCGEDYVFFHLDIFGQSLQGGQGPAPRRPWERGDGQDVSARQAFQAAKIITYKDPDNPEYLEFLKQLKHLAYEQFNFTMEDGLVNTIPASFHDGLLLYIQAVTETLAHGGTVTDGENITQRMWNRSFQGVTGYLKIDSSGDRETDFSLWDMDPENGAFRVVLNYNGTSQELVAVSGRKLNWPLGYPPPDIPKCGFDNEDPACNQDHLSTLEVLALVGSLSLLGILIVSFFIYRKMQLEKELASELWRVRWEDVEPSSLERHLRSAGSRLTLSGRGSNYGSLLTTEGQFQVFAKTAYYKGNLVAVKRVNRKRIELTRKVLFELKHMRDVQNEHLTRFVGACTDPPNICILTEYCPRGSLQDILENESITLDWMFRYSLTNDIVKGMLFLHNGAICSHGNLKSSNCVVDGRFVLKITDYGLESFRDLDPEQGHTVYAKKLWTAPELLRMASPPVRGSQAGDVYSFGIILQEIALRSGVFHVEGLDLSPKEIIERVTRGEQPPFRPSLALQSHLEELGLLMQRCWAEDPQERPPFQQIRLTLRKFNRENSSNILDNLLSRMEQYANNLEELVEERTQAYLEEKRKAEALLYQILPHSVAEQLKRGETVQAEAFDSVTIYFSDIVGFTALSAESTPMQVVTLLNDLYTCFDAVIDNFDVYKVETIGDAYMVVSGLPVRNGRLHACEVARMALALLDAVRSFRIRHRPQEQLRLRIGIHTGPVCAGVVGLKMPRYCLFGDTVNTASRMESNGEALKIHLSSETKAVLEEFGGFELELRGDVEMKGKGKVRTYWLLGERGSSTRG
Tyrosyl-DNA phosphodiesterase 1 (Homo sapiens), sequence (Q9NUW8 whole entry, looked up): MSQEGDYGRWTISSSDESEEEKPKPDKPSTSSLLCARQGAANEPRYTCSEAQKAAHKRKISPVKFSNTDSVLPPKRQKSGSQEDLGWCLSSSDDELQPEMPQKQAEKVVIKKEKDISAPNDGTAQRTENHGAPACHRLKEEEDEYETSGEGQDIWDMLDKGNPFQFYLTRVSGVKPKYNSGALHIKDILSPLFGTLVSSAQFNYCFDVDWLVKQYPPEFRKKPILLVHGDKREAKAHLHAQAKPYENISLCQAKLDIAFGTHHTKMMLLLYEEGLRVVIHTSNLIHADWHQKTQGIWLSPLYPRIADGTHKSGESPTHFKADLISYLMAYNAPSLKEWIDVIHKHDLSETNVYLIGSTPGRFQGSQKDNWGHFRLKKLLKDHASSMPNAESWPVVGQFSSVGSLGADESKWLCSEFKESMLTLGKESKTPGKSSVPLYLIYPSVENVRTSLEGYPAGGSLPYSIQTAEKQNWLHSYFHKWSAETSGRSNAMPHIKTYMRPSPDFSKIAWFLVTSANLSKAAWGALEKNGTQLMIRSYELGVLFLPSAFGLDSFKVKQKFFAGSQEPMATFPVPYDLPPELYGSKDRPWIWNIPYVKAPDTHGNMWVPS
Vitamin D3 receptor (Homo sapiens), sequence (P11473 whole entry, looked up): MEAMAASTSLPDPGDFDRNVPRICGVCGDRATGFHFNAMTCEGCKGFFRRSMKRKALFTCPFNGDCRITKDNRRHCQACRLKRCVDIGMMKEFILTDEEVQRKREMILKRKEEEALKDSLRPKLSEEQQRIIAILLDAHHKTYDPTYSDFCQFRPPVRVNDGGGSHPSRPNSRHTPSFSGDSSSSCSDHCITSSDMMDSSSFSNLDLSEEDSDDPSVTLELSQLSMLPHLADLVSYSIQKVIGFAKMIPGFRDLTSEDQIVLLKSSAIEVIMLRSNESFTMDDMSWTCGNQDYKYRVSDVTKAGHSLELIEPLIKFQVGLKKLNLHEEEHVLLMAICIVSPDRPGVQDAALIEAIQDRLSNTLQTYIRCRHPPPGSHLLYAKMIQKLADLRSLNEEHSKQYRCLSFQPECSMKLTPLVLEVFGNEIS

Consider `CCOC(=O)CN1C(=O)[C@@]2(CC(C)=CC[C@@H](COc3ccccc3)O2)c2c(Br)cccc21`, for which the Potency result in [1] was “inactive”.

With `CC=C(C)[C@H](O)C[Si](C)(C)c1ccccc1`, the Potency result in experiment [1] is “inactive”.

As for `COc1ccc([C@@H](NC(=O)C(F)(F)F)C2CCCC=C2c2ccccc2)cc1OC` (stereo partly specified), the Potency entry in [1] was “inactive”.

On to `FC(F)(F)c1ccc(-c2nc(-c3ccccc3)oc2NCc2ccccc2)cc1`, for which, in [1], the Potency result was “inactive”.

With `COc1cc(C(CC2=C(c3ccccc3)Cc3ccccc32)NC(=O)C(F)(F)F)cc(OC)c1OC` (stereo unspecified), the Potency entry in [1] is “inactive”.

For `CC1=CC[C@@H](COc2ccccc2)O[C@@]2(C1)C(=O)N(Cc1ccc(Br)cc1)c1ccccc12`, the Potency result in [1] is “inactive”.

For `COC(=O)c1ccc(CN2C(=O)[C@@]3(CC(C)=CC[C@@H](COc4ccccc4)O3)c3ccccc32)cc1`, the Potency result in experiment [1] is “inactive”.

Consider `COc1cc2c(c(OC)c1OC)[C@@]1(c3ccccc3)CCCCC[C@H]1[C@@H]2NC(=O)C(F)(F)F`, for which, in experiment [1], the Potency entry was “inactive”.

Consider `COc1ccc([C@]23Cc4ccccc4[C@H](O2)C2=C(CC4(CCCCC4)OC2=O)O3)cc1`, for which, in experiment [1], the Potency entry was “inactive”.

Regarding `COc1ccc(-c2nc(-c3ccccc3)c(NCc3ccccc3)o2)cc1`, in [1], the Potency result was “inactive”.

On to `COC(=O)N1C(C=Cc2ccc3c(c2)OCO3)=Cc2ccccc2C1CC(C)=O` (stereo unspecified), for which the Potency entry in [1] is “inactive”.

On to `Cc1ccccc1Nc1oc(-c2ccccc2)nc1-c1cccc2ccccc12`, for which the Potency result in [1] is “inactive”.

Regarding `CCOC(=O)C1=NO[C@@]2(C=C(Br)C(=O)[C@H]3O[C@H]32)C1`, the values for the Potency in [2] and in [3] were 11.2 µM (active) and 12.6 µM (active), respectively.

Take `COC(=O)CCC(=O)OC1(C)C(=O)C=C2C=C(C3CC3)N(CCCOC(C)C)C=C2C1=O` (stereo unspecified): the Potency entry in experiment [4] and in experiment [7] was “inactive” throughout. Moreover, the molecule was called inactive in experiment [5] and in experiment [6].

`CCCCC1=CC2=CC(=O)C(C)(OC(=O)CCc3ccccc3)C(=O)C2=CO1` (stereo unspecified): the outcome in experiment [5] was inactive. Besides, in experiment [6], the activation is 0% [at 17.1 µM]. Further, the activity change, negative = inhibition in experiment [7] was 20.8% [at 12.7 µM].

For the molecule `Cc1cc2c(nc1C)CCCCN2C[C@H](C)ON=C[C@@H](C)[C@H](OCc1ccccc1)C(C)C`, the Potency result in experiment [8], in experiment [9], in experiment [10], in [11] and in [1] was “inactive” each time.

In the case of `CCN1C(=NCCCOC(C)C)N[C@H](c2ccccc2)[C@H](C(=O)OC)[C@H]1C`, the Potency entry in experiment [8], in experiment [9], in experiment [10], in experiment [11] and in experiment [1] was “inactive” in each case.

For the molecule `CCN1C(=O)N[C@@H](CCc2ccccc2)[C@@H](C(=O)OC)[C@H]1C`, the activity, negative = inhibition in experiment [8] is 2.52% [at 1.12 µM]. Besides, the Potency entry in experiment [9], in experiment [10], in [11] and in experiment [1] was “inactive” throughout.
